Shown are actives, neighbours in structure and some others; about 6.2% of the full set was active somewhere.
AHR activator: activates the human aryl hydrocarbon receptor; P35869; AHR-responsive luciferase reporter cells, luminescence; activation, % at 5 µM; 320,000 compounds, 2.5% hits; AID 2796; in the data active = activation above about 47%;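 note: 0% = vehicle wells and 100% = reference agonist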
Mot1-301 SUMO: blocks SUMOylation pathway, rescuing yeast Mot1-301 growth; S. cerevisiae Mot1-301 growth rescue, ATP luminescence, 38.5C; percent above DMSO median, 100 means doubled; growth rescue, % at 18.8 µM; 320,000 compounds, 1% hits;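 active = every valid replicate shows activation above 250% relative to neutral control wells; inactive = the rest, any valid replicate at or below 250%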;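 note: OY570 slx delta 5 strain wells were the positive control but not used for scaling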
AI-2 QS mod: modulates the Vibrio harveyi AI-2 quorum sensing system; Vibrio harveyi JMH597 AI-2 luminescence/OD600 ratio, 9 h; active compounds read low; strain lacks LuxN and CqsS sensors; 0 = neutral-control median; activity change, % at 7.5 µM; 300,000 compounds, 0.4% hits; in the data active = activity change below about -75%, passing the limit was not always enough;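 note: luminescence divided by OD600 gain over 9 h not by final OD600 alone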
GRIN3A LBD mod: NR3A (human) ligand-binding domain modulation; NR3A LBD differential scanning fluorimetry, Tm shift; 0% = protein alone, 100% = glycine-bound protein; Tm shift relative to glycine control, % at 25 µM; 340,000 compounds, 2.5% hits; AID 1259313;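 active = melting temperature shift of at least 10% of the positive control shift, at one fixed dose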
Cardio protect: modulators protecting cardiomyocytes from myocardial damage; H9c2 cardiomyocytes, H2O2 injury protection, ATPLite, 2 h; protection from H2O2 cell death, % at 20 µM; 360,000 compounds, 0.63% hits;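 active = compounds giving at least 50% protection of heart cells from peroxide-induced death in the single-dose screen, raw or plate-pattern-corrected value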;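 note: 0% = DMSO wells with peroxide and 100% = DMSO wells without peroxide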
NTR1 ag: agonists of human neurotensin receptor NTR1; activation, % at 20 µM; 330,000 compounds, 0.17% hits; AID 493036; NTR1-U2OS beta-arrestin-GFP spot imaging, agonist mode;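 active = activation at or above 40% of the spot to cytoplasm intensity ratio, with at least 20 cells analyzed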;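 note: 0% = DMSO without peptide and 100% = 100 nM NTR1 peptide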
Target sequence (P30989 whole entry, looked up): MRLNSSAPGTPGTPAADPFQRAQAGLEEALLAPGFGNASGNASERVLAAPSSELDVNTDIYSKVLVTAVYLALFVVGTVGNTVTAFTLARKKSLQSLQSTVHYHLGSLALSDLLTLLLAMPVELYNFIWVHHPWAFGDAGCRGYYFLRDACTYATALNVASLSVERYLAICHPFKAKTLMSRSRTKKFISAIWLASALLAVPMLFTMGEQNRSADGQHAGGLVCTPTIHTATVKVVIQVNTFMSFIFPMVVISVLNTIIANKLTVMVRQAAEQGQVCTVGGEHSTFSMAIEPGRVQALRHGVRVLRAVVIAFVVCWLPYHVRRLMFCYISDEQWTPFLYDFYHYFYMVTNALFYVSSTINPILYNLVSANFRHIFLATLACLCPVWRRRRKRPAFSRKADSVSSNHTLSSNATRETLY
Starred values were filed as active, the others as inactive; . = no result given.

SMILES	AHR activator	Mot1-301 SUMO	AI-2 QS mod	GRIN3A LBD mod	Cardio protect	NTR1 ag
CC(C)c1ccc(NC(=O)CN2C(=O)COc3ccc(S(=O)(=O)N4CCOCC4)cc32)cc1	1	-3	21	1	-3	1
CC(/C=C/c1ccc2c(c1)OCO2)=N/NC(=O)CNc1ccc(C)cc1	97*	-13	-5	-4	-7	0
Cc1ccc(S(=O)(=O)Nc2ccc3cc([N+](=O)[O-])ccc3c2[N+](=O)[O-])cc1	.	.	.	3	-10	.
COc1ccccc1N=Nc1[nH]c2ccc(C)cc2c1O	60*	-17	13	-1	-6	3
COc1ccc(N2C(=O)C(CC(=O)Nc3ccc(Cl)cc3)N(NC(=O)c3cccc(F)c3)C2=S)cc1 (stereo unspecified)	2	15	32	16*	3	7
O=[N+]([O-])c1ccc(N2CCCC2)cc1NC(c1ccccc1)c1ccccc1	-1	0	3	14*	-13	1
CCCCCN(C(=O)CCC(=O)OCCOc1ccc(OCC)cc1)c1c(N)n(CCCC)c(=O)[nH]c1=O	-2	-10	19	2	-2	2
COc1ccc(CNC(=O)CC[C@H]2O[C@@H](n3cnc4c(NC(=O)c5ccccc5)ncnc43)[C@H](O)[C@@H]2O)cc1	.	.	.	.	1	.
O=[N+]([O-])c1ccc2c(c1)-c1ccccc1C2=NO	.	.	.	0	-8	.
Cc1ccc(CNS(=O)(=O)c2ccc3c(c2)OCCO3)cc1	-2	-15	34	16*	-5	-1
Cc1ccc(/C=N\NC(=O)c2ccc3c(c2)OCO3)o1	36	241	20	-2	-4	-1
COc1ccccc1C(=O)NC(=S)Nc1ccc(N2CCCC2)cc1	85*	-6	19	-4	-6	3
O=C(CNc1ccccc1)N/N=C/c1ccc2c(c1)OCO2	53*	13	9	-1	0	0
Cc1ccc(C(=O)CCc2ccc(N)cc2)cc1	9	318*	-5	2	-2	2
CCOC(=O)c1sc(N(Cc2ccccc2)C(=O)COC(=O)c2ccccc2O)nc1C	16	-9	25	2	0	0
CCC1CCCCN1C(=O)c1ccc(OC2CCN(C(=O)CCOC)CC2)cc1 (stereo unspecified)	2	-4	2	1	-2	-2
O=C(Nc1ccc2c(c1)OCO2)c1cc(-c2ccc(O)cc2)on1	12	22	31	18*	-9	8
COc1ccc(-c2csc(NC(=S)NC(=O)/C=C/c3ccco3)n2)cc1Br	1	-28	1	21*	6	4
Cc1cc(-c2ccc(Cl)cc2)n2nc(C)cc2n1	17	-11	26	-2	-8	1
CC(=O)C1=C(C)NC(SCC(=O)c2ccccc2)=C(C#N)C1c1ccco1 (stereo unspecified)	107*	-11	-13	.	.	7
Cc1onc(-c2ccccc2Cl)c1C(=O)OCC(=O)N1CCC(C)CC1	0	-10	.	9	-3	3
CN(Cc1ccccc1)C(=O)c1cccc(NC(=O)Cc2cccc(NC(=O)C3CCN(C(=O)C4CCC4)CC3)c2)c1	.	.	.	-3	18	.
COc1ccc2cc(C(=O)Nc3ccc(O)cc3)sc(=O)c2c1OC	1	-6	15	31*	20	0
O=C(c1ccco1)N1CCN(C(=O)c2ccc(-c3cccc(C(F)(F)F)c3)o2)CC1	6	3	7	-2	-2	2
CC(=O)Nc1ccc(-c2ccnc3c2CC(C)(C(=O)NCc2ccco2)O3)cc1 (stereo unspecified)	.	.	.	.	5	.
SMILES	AHR activator	Mot1-301 SUMO	AI-2 QS mod	GRIN3A LBD mod	Cardio protect	NTR1 ag
Cc1ccc(N=CC2=C(O)CC(c3cccc(Cl)c3)CC2=O)cc1 (stereo unspecified)	3	22	15	0	2	-1
O=C(N/N=C/c1ccco1)c1cccc(NC(=O)c2cccc(Cl)c2)c1	55*	144	4	-6	15	-1
c1ccc(Nc2nnc(SCc3cccc4ccccc34)s2)cc1	-4	-32	17	11*	-28	18
CC(c1ccccc1)n1cnc2ccccc2c1=O (stereo unspecified)	3	-6	18	-3	4	0
CCNCC(=O)N1c2ccccc2CCc2ccc(NC(=O)OCC)cc21	2	293*	21	-1	-5	1
CCOC(=O)c1c(NC(=O)COC(=O)Cn2cnc3ccccc32)sc2c1CCC(C)C2 (stereo unspecified)	0	146	.	-8	-12	.
COc1ccc(CC(=O)Nc2ccc(-c3noc(COc4ccccc4C)n3)cc2)cc1	-3	-12	5	-7	-9	0
Cc1cc(C)cc(OCC(=O)OCC(=O)NC2CC2)c1	2	-2	.	-1	0	1
Cc1c(C(=O)OCC(=O)c2ccc3c(c2)OCCO3)oc2ccccc12	-1	312*	6	-3	-17	0
Cc1ccc(NC(=O)CSCC(=O)N2CCN(Cc3ccc4c(c3)OCO4)CC2)cc1	1	-4	13	10	-5	0
Cc1nc(NC(N)=S)sc1C(=O)Nc1ccccc1	105*	-14	16	-7	-4	1
COc1cccc(C(=O)Nc2ccc(C)cc2)c1	10	-14	37	-10	-9	2
Nc1nn2cc(-c3ccc(Br)cc3)nc2c2ccccc12	65*	58	2	27*	-18	14
CCOc1cc(/C=C2\C(=O)N(c3ccc(C(N)=O)cc3)N=C2C)ccc1OC(=O)c1cccs1	0	145	-9	0	-19	1
CCN(CC(=O)NCc1ccc(F)cc1)C(=O)COc1ccccc1[N+](=O)[O-]	5	6	.	0	-3	0
O=C(O)Cc1sc(Nc2ccc(Cl)cc2)nc1-c1cccs1	.	.	15	4	.	-3
COc1cc(/C=N/Nc2nc3ccccc3s2)cc([N+](=O)[O-])c1O	41	-68	18	-5	-5	2
Cc1nc(C)c(-c2csc(Nc3cccnc3)n2)s1	94*	-6	5	-36	-1	2
COc1c(Cl)cc(Cl)cc1C(=O)Nc1ccc(NC(=O)c2cccs2)cc1	-5	68	-4	214*	43	3
CC(C)n1cc(CN2CCN(C)C(CCO)C2)c2ccccc21 (stereo unspecified)	3	3	2	-5	-2	0
COc1ccc(CNS(=O)(=O)c2cc(CN3C(=O)c4cccnc4C3=O)ccc2OC)cc1	2	118	10	1	0	0
O=C(Nc1ccc(S(=O)(=O)N2CCCC2)cc1)C1CC(=O)N(c2ccc(F)cc2)C1 (stereo unspecified)	3	-8	3	0	9	1
CCOC(=O)C(=NC1CCS(=O)(=O)C1)NNc1ccc(Br)cc1 (stereo unspecified)	2	372*	18	-5	-1	2

Assay outcomes as filed in PubChem.
